Source: PubChem (Broad Institute)
A selection follows.
aSyn UTR act = Activators via SNCA 5'UTR binding, MLPCN; activity score, % (tested at 7.5 µM), hits read low; AID 1814; hit rate 7.1% among 300,000; alpha-synuclein 5'UTR reporter, activators screen; in the data active means activity score below about -60%
Large screens that a line does not name were inactive.

Cc1ccccc1-c1noc(-c2cccs2)n1	aSyn UTR act -250.6
CCCOC(=O)c1ccc(NC(=O)/C=C/c2cccs2)cc1	aSyn UTR act -209.0
CC(N=c1ccccn1C(=O)Nc1ccc(Cl)cc1)c1ccco1 (stereo not drawn)	aSyn UTR act -121.0
CCN(CC)c1ccc(NC(=O)c2ccc3c(c2)OCO3)cc1	aSyn UTR act -133
CC(C)c1ccc(OCc2ccc(C(=O)N3CCCC3)o2)cc1	aSyn UTR act -144
Cn1c(NCc2ccco2)nc2ccccc21	aSyn UTR act -102
CCSc1nnc(NC(=O)c2ccccc2C)s1	aSyn UTR act -117
COc1ccc(NC(=O)CSc2ccccn2)cc1	aSyn UTR act -79
Sc1oc(-c2ccccc2)cc1C=Nc1ccccc1	aSyn UTR act -117
CCCCCCCCCCCCCCCCn1cc[n+](C)c1	none
Cn1cc(/C=N/n2cnc3scc(-c4ccc(Cl)cc4)c3c2=O)c2ccccc21	none
Cc1ccc(OCc2ccc(C(=O)O)o2)cc1C	aSyn UTR act -188.3
CC1(C)CC(=O)c2c(O)cc(OCc3ccc([N+](=O)[O-])cc3)cc2O1	aSyn UTR act -150
C/C(=C\C(=O)c1ccc(C)cc1)Nc1cccc(O)c1	aSyn UTR act -284
COCC(=O)Nc1nc(-c2ccc([N+](=O)[O-])cc2)cs1	aSyn UTR act -70
CCn1c(SCC(=O)c2ccccc2)nnc1-c1cnccn1	aSyn UTR act -78
N#CC1=C2SC=C(c3ccc(Br)cc3)N2CCCC1=O	aSyn UTR act -257
Cc1ccnc(NC(=O)c2cc3ccccc3o2)c1	none
Clc1ccccc1OCc1nnc(-c2ccccc2)o1	aSyn UTR act -109
Nc1c(N=Nc2cccc(Cl)c2)c(=O)[nH]n1-c1ccccc1	aSyn UTR act -66.1
CCCOc1ccc(/C(O)=C2/C(=O)C(=O)N(CCCn3ccnc3)C2c2ccc(C)o2)cc1 (stereo not drawn)	aSyn UTR act -76
CCOc1cccc2sc(N(CCCN(C)C)C(=O)c3ccc(S(=O)(=O)N(CC)Cc4ccccc4)cc3)nc12	none
Cc1ccc(Nc2nc(COC(=O)COc3ccc(C=O)cc3)cs2)cc1	aSyn UTR act -107.4
CCS(=O)(=O)c1ncc(Cl)c(C(=O)Nc2ccc(S(=O)(=O)N3CCC(C)CC3)cc2)n1	none
O=C(Oc1ccccc1/C=C\C(=O)c1cc2ccccc2o1)c1cccc(F)c1	aSyn UTR act -234
O=[N+]([O-])c1cccc(-c2ccc(C(=S)N3CCOCC3)o2)c1	aSyn UTR act -107
COc1ccc(C(=O)Nc2ccc3[nH]ccc3c2)cc1OC	aSyn UTR act -134
N/C(=N\OCc1ccc([N+](=O)[O-])cc1)c1ccccn1	none
O=C(Nc1cccc(Cl)c1)c1ccc2ncsc2c1	aSyn UTR act -266
Cc1cnnc2ccc3c(no[n+]3[O-])c12	aSyn UTR act -93
CCOc1ccc(NC(=O)c2cccc3ccccc23)cc1	aSyn UTR act -318.2
c1ccc(CN2CCN(c3nc4ccccc4s3)CC2)cc1	aSyn UTR act -149.9
CSc1ccccc1OCc1cc(C(=O)N2CCCC(C)C2)no1 (stereo not drawn)	aSyn UTR act -134
CC1CCC(NC(=O)c2ccc3nc[nH]c3c2)CC1 (stereo not drawn)	aSyn UTR act -81
O=c1cc(NCCc2ccccc2)c2ccccc2o1	aSyn UTR act -130.4
O=C(Nc1ccc(N2CCCCC2)cc1)c1ccc2c(c1)OCCO2	aSyn UTR act -87
COc1ccc(C2=C/C(=C\c3ccccc3OC(C)=O)C(=O)O2)cc1	aSyn UTR act -79
CCN(CC)c1ccc(NC(=O)CCCCC(=O)Nc2ccc(N(CC)CC)cc2)cc1	none
Cc1ccc2c(COC(=O)c3ccccc3Cl)cc(=O)oc2c1	aSyn UTR act -135.5
Cc1ccc(NC(=O)C2CCCN(C(=O)c3ccc(Cl)cc3)C2)cc1C (stereo not drawn)	aSyn UTR act -100
O=C(Nc1cccc(Cl)c1)Nc1nccs1	aSyn UTR act -158.9
Oc1cccc2ccc(/C=C/c3cccs3)nc12	aSyn UTR act -172
O=C(N/N=C/c1c[nH]c2ccccc12)c1ccc(Cl)cc1	aSyn UTR act -77.0
CCc1cc(C(=O)NNC(=S)NC2CCCCC2)cs1	aSyn UTR act -87.2
O=C(Nc1ccc(O)c2c(=O)cc(-c3cccc(Cl)c3)oc12)c1cccc(Cl)c1	none
CC(=O)Nc1cccc(-c2csc(Nc3ccc(Cl)cn3)n2)c1	aSyn UTR act -174
Cc1cccc(-n2ncc3c(N4CCCc5ccccc54)ncnc32)c1	aSyn UTR act -123
c1ccc(-c2nc3ccccc3s2)nc1	aSyn UTR act -87
COc1cccc(-c2noc(C3CCCN(C(=O)CC(C)(C)C)C3)n2)c1 (stereo not drawn)	aSyn UTR act -127
CC1(C)COC(/C=C/c2ccc([N+](=O)[O-])cc2)=N1	aSyn UTR act -93
Cc1ccc(-c2csc(NC(=O)c3ccc(Br)cc3)c2C(=O)O)cc1	aSyn UTR act -91.5
COc1ccc(-n2nc(C(=O)NCC(=O)N3CCN(c4ccccc4F)CC3)c3ccccc3c2=O)cc1	aSyn UTR act -120
CC1CCC/C(=C(\C#N)c2nc(-c3cc4ccccc4oc3=O)cs2)C1 (stereo not drawn)	aSyn UTR act -122
Cc1ccc(C(=O)Nc2cc3ccccc3oc2=O)cc1	none
C[n+]1c(/C=C/c2ccc3c(c2)OCO3)ccc2ccccc21	aSyn UTR act -150
CC(Cc1ccccc1)C(=O)Nc1ccc(Br)cc1 (stereo not drawn)	aSyn UTR act -81.2
O=C(N/N=C/c1c[nH]c2ccccc12)c1ccc2c(c1)OCCO2	aSyn UTR act -139.7
CCc1ccc(Nc2cnn(-c3nc4ccccc4s3)c(=O)c2Cl)cc1	aSyn UTR act -80.5
O=C1c2ccccc2C(=O)N1CCc1ccccc1	aSyn UTR act -70
CC1CCN(Cc2c(C(=O)N/N=C/c3cc(Cl)ccc3O)nnn2-c2nonc2N)CC1	none
COc1cccc(/C(N)=N/OC(=O)Cc2ccccc2[N+](=O)[O-])c1	aSyn UTR act -77.1
COCCCNc1nc(N)c([N+](=O)[O-])c(NCc2ccccc2)n1	none
O=C(/C=C\c1ccco1)Nc1cc([N+](=O)[O-])ccc1F	none
O=C(CS(=O)(=O)c1ccccc1)N1CCc2ccccc21	aSyn UTR act -106.8
CC1Oc2ccccc2C=C1/C=N/NC(=O)c1ccccc1 (stereo not drawn)	aSyn UTR act -159
CCOC(=O)c1sc(-c2cccs2)nc1C	aSyn UTR act -65
C(=N\Nc1cc(N2CCCCC2)ncn1)/c1ccco1	aSyn UTR act -129
Cc1[nH]c2ccc(C(=O)NC3CCC(C)CC3)cc2c1C (stereo not drawn)	aSyn UTR act -148
CC(=O)COc1ccc2cc(-c3ccccc3)c(=O)oc2c1	aSyn UTR act -64
Cc1cccc(-n2ncc3c(NC4CCCCC4)ncnc32)c1	aSyn UTR act -90
c1ccc(C(Cc2nc(-c3ccccn3)no2)c2ccccc2)cc1	aSyn UTR act -132.0
O=C(NC(Nc1ncc(S(=O)(=O)c2ccc([N+](=O)[O-])cc2)s1)(C(F)(F)F)C(F)(F)F)c1ccc(Cl)cc1	none
CCOC(=O)c1cccnc1SCC(=O)Nc1ccc(C)cc1	aSyn UTR act -64.3
Fc1ccc(CSc2ccc(-c3ccco3)nn2)cc1	aSyn UTR act -153
Cc1ccc(NC(=O)CSc2n[nH]c(-c3ccccn3)n2)cc1	none
CCn1c(C)nc2cc(C(=O)N/N=C/c3ccccc3C)ccc21	aSyn UTR act -142
O=C(Nc1ccc(N2CCOCC2)c(Cl)c1)c1cc(F)c(F)cc1Cl	aSyn UTR act -63.8
COC(=O)Nc1nc2c(C)cccc2s1	aSyn UTR act -92.5
